# In PMC4336329 (PLoS ONE, 2015):
# The campaign covered roughly 310,000 compounds. About 14,000 (4.5%) showed an effect of 50% or more. Effects have a minus sign here. The list comes from a sample in which strong results are over-represented; it also holds similar structures and randomly drawn compounds.
# Biological target: human ether-à-go-go-related gene (hERG) potassium channel (human, UniProt Q12809)
# Assay: primary screen, population patch clamp on CHO cells stably expressing hERG; higher = less effect of the substance
# 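Also: peak tail current of the secondary pulse compared with the same well before compound.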
# Sequence of human ether-à-go-go-related gene (hERG) potassium channel (Q12809 whole entry, looked up): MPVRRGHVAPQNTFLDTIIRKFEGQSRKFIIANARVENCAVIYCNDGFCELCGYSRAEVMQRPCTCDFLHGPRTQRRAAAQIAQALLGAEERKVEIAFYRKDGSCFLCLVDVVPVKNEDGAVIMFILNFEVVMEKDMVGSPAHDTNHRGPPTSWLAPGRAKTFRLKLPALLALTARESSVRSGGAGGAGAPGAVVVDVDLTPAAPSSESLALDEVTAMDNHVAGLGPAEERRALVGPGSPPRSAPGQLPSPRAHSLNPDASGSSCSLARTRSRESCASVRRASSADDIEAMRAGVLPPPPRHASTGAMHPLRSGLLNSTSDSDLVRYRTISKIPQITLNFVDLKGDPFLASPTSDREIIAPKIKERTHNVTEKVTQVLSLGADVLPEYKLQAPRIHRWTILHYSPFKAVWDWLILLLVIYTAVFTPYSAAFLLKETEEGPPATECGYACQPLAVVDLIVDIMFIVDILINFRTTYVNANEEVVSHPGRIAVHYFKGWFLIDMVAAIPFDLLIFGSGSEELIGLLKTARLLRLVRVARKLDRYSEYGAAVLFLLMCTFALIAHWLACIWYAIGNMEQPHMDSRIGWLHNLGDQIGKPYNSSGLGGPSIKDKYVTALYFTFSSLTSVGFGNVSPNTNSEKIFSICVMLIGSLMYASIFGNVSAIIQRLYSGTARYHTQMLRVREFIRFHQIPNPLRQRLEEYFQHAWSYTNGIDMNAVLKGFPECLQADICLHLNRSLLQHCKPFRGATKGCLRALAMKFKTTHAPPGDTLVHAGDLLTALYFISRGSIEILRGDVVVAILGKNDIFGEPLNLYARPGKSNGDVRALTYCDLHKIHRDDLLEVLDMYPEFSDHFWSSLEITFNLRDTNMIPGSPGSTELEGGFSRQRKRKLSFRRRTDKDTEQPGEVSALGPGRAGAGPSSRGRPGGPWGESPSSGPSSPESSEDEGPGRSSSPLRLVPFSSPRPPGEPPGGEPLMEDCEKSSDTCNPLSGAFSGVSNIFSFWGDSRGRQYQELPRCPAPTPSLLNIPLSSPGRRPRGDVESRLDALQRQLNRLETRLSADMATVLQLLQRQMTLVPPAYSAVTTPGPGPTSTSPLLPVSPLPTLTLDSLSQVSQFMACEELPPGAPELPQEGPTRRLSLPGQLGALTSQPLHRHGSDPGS
row,Structure (SMILES),"hERG current change (%, negative = inhibition) at 10uM"
1,CC(=O)c1ccc(N2CCN(CC(O)COC(c3ccccc3)c3ccccc3C)CC2)cc1 (stereo not drawn),-41%
2,O=C(CNc1cccc(S(=O)(=O)N2CCCCCC2)c1)Nc1cccc([N+](=O)[O-])c1,-71.9%
3,CCCc1ccc(-c2cc(C(=O)N3CCN(c4ccccn4)CC3)c3ccccc3n2)cc1,13.4%
4,CS(=O)(=O)c1ccc(-c2cc(Br)sc2-c2ccc(F)cc2)cc1,16.4%
5,Cc1ccc(SCc2nc(-c3ccccc3)no2)cc1,2.3%
6,COc1ccc(/C(O)=C2/C(=O)C(=O)N(CCCC(=O)O)C2c2ccc(OC)cc2)cc1 (stereo not drawn),11.7%
7,CN(C)C(=S)Nc1ccc2ccccc2c1,11.2%
8,Cc1ccc(Cn2c(SCCN3CCOCC3)nc3c2c(=O)n(C)c(=O)n3C)cc1,-28%
9,O=C1CCN(CCc2ccccc2)CCN1[C@H](CSc1ccc(Br)cc1)Cc1ccccc1,-74.6%
10,CCN(CC(=O)NCc1ccco1)S(=O)(=O)c1ccc(F)cc1,5.61%
11,O=S(=O)(Cc1ccccc1)NCCc1cccc(Cl)c1,-5.57%
12,COc1cc(CNc2ccccc2SC)ccc1O,12.8%
13,O=C(COc1ccc(-c2ccccc2)cc1)N/N=C/c1cccnc1,7.95%
14,COc1ccc(CCNC(=O)C23CN(Cc4ccccc4)CC2C(c2ccc([N+](=O)[O-])cc2)=NO3)cc1 (stereo not drawn),-74.8%
15,Cc1ccccc1C(=O)NC1CCN(Cc2nnnn2C2CCCC2)CC1,3.85%
16,CC(=O)c1ccc(OCC(O)CN2CCN(Cc3ccccc3)CC2)cc1.Cl (stereo not drawn),-48.2%
17,CC(C)CCN1CC(C(=O)N2CCN(c3ccc(F)cc3)CC2)CC1=O (stereo not drawn),-25.4%
18,CN(c1ccc(C(=O)N2CCCCC2)cc1)S(C)(=O)=O,10.6%
19,O=C(NCc1ccco1)C12CN(Cc3ccccc3)CC1C(c1cccc([N+](=O)[O-])c1)=NO2 (stereo not drawn),-46.6%
20,O=C(Nc1cccc(Cl)c1)C1CCCCC1,-9.14%
21,O=C(CSc1nnc(-c2cccs2)n1-c1ccccc1)NCc1ccc2c(c1)OCO2,-43.7%
22,Cn1c(CN2CCOCC2)nc2cc(NC(=O)COc3ccccc3)ccc21,-0.505%
23,CCCOc1cc(N)ccc1C(=O)OCCN(CC)CC.Cl,-18.9%

row,Structure (SMILES),"hERG current change (%, negative = inhibition) at 10uM"
1,Cc1ccc(OS(=O)Nc2cccc3nccnc23)cc1 (stereo not drawn),-18.6%
2,CCc1c(C)sc(NC(=O)/C=C/C(=O)O)c1C(N)=O,36.5%
3,CC1CCCCN1S(=O)(=O)c1ccc(C(=O)N(CCCN(C)C)c2nc3cc4c(cc3s2)OCO4)cc1.Cl (stereo not drawn),-81.1%
4,CCOc1ccc(Br)cc1CNCCN1CCOCC1,1.31%
5,CC(=O)Nc1ccc(NC(=O)c2cc(=O)c3ccc(C)cc3o2)cc1,17.4%
6,CC(C)[C@H](NC(=O)c1ccco1)C(=O)OCC(=O)N1CC(=O)Nc2ccccc21,13.3%
7,Cc1cc(=O)oc2ccc(OCC(=O)O)cc12,16.1%
8,Cc1cc(NC(=O)CSCC(=O)NCc2cccc(C(F)(F)F)c2)no1,-18.7%
9,C/C(CC(=O)Nc1cc(C)ccn1)=N\NC(=O)c1ccncc1,19.7%
10,NC(=O)C1CCCc2c1n(Cc1ccccc1)c1ccccc21 (stereo not drawn),-14.7%
11,COc1ccc(F)cc1C(=O)C1CCCN(C(=O)CSc2ccccn2)C1 (stereo not drawn),-7.26%
12,Cc1ccc(C(=O)NCc2ccco2)cc1Br,-11.5%
13,O=C1C=C(Nc2ccc(O)cc2)C(=O)c2ccccc21,4.35%
14,O=C(c1cc(-c2ccncc2)nc2ccc(Br)cc12)N1CCN(Cc2ccc3c(c2)OCO3)CC1,-56.5%
15,Cc1cc2c(ncn2C(C)C)c(N)c1C,-9.87%
16,CCOc1ccc(NC(=O)CCC(=O)OC)cc1,-1.95%
17,COc1nc2c(C)cccc2cc1-c1noc(-c2ccco2)n1,-8.01%
18,COc1ccccc1/C=C/CN1CCC(n2nccc2NC(=O)C2CC2)CC1,-59.1%
19,COc1ccccc1NC(=O)C(C)OC(=O)Cc1n[nH]c(=O)c2ccccc12 (stereo not drawn),9.99%
20,O=C(Nc1cccnc1Cl)c1cc2ccccc2o1,6.92%
21,COc1ccc(S(=O)(=O)N2CCN(Cc3cccc(F)c3)CC2)cc1,-3.34%
22,Cc1ccn2c(=O)nc(SCC(=O)N3CCN(c4ccccc4)CC3)nc2c1,-28.6%
23,CCOC(=O)Cc1csc(SCC(=O)c2c(N)n(CC(C)C)c(=O)n(C)c2=O)n1,-2.23%

row,Structure (SMILES),"hERG current change (%, negative = inhibition) at 10uM"
1,O=C(O)c1cncc(C#Cc2ccccc2)c1,1.39%
2,CCOc1ccc(OCC)c(NC(=O)C2CCN(S(=O)(=O)c3c(C)[nH]c(=O)[nH]c3=O)CC2)c1,7.51%
3,N#CC(Cc1ccccc1OC(F)F)c1nc2ccccc2[nH]1 (stereo not drawn),-16.2%
4,Cc1ccccc1S(=O)(=O)Nc1nc2ccccc2nc1N1CCOCC1,7.22%
5,COc1ccc(C(=O)c2cc([N+](=O)[O-])ccc2N2CCN(C)CC2)cc1,-58.2%
6,COc1ccc(CCNC(=O)c2cc(S(=O)(=O)N(C)c3ccccc3)ccc2Cl)cc1,-16.6%
7,NC(=O)c1ccccc1OCC(=O)N1CCc2ccccc2C1,8.34%
8,COc1ccccc1CCN1CCCC(CN(C)C(=O)c2ccc3nc[nH]c3c2)C1 (stereo not drawn),12.1%
9,CCn1c(SCC(=O)Nc2nc(-c3ccc(C)cc3)cs2)nnc1-c1ccccc1,-1.44%
10,O=C(CN1CCN(c2ccc(O)cc2)CC1)NC(c1ccccc1)c1ccccc1,-50.8%
11,CC(=O)Nc1cccc(NC(=O)COc2ccc3c(c2)OCO3)c1,4.48%
12,COc1cccc(N2CCN(S(=O)(=O)c3cccc4cccnc34)CC2)c1,15.5%
13,Cc1ccc(N2C(=O)C3C4C=CC(C4)C3C2=O)cc1C (stereo not drawn),13.3%
14,Cc1ccc(S(=O)(=O)NC(=O)N(C)C2CCCCC2)cc1,9.07%
15,O=C(Cn1cc([N+](=O)[O-])cn1)Nc1nc2ccccc2s1,-74.6%
16,CCn1c(SCC(=O)Nc2ccc(OC)cc2)nc2nc3c(cc2c1=O)COC(C)(C)C3,-72.6%
17,COc1ccc(/C=C/C(=O)Nc2ccccc2C(=O)NCC(c2ccc(OC)cc2)N(C)C)cc1 (stereo not drawn),-49.6%
18,COc1ccccc1N1CCN(C2CCN(C(=O)c3cc(OC)c(OC)c(OC)c3)CC2)CC1,-23.1%
19,COc1ccc(N(C)S(=O)(=O)c2ccc3c(c2)CCC(=O)N3)cc1,-9.5%
20,COC(=O)Cc1c[nH]c2cccc(OCC(O)CN(Cc3ccc([N+](=O)[O-])cc3)C(C)(C)C)c12.Cl (stereo not drawn),-4.66%
21,N#Cc1c(SCC(N)=O)nsc1SCc1ccc(Cl)cc1,-0.34%
22,O=C(NNc1ncccc1-n1cccc1)c1ccc(Cl)cc1,-15.4%
23,O=C(COc1ccc(C(=O)c2ccc(F)cc2)cc1)NCc1ccc(F)cc1,4.49%

row,Structure (SMILES),"hERG current change (%, negative = inhibition) at 10uM"
1,COc1ccc(C2SCCN2S(=O)(=O)c2ccccc2)cc1 (stereo not drawn),-4.42%
2,CCOC(=O)C1=C(O)/C(=C/c2ccc(OCC(=O)Nc3ccc(C)cc3)cc2)N=C1C,10.6%
3,Nc1ccc(C(=O)NC23CC4CC(CC(C4)C2)C3)cc1,16.3%
4,COc1cccc(OC)c1C(=O)Nc1ccccc1N1CCCCC1,-17.4%
5,O=C(NN1CCOCC1)c1ccc(F)cc1,1.47%
6,CCOC(=O)C1C(=O)CC(C)(O)C(C(=O)OCC)C1c1ccc([N+](=O)[O-])cc1 (stereo not drawn),-8.06%
7,O=C(CN1Cc2ccccc2C1=O)Nc1ccc2c(c1)OCCO2,3.26%
8,Br.CC(C)CCC1CC(CSC(=N)N)OC1=O (stereo not drawn),-14%
9,COc1ccc(-c2nc(NC(C)=O)sc2-c2ccccc2)cc1,34.7%
10,Cc1ccc(S(=O)(=O)NCCC(=O)N2CCCCCC2)cc1,1.86%
11,Cn1cc(S(=O)(=O)N2CCOCC2)cc1C(=O)Nc1ccc(Cl)cc1,-51%
12,COc1ccc(CNCC(O)COc2cccc3c2OC(C)(C)C3)cc1.Cl (stereo not drawn),-60.5%
13,O=C1NC(=O)C(CCc2ccncc2)(CCc2ccncc2)C(=O)N1CCc1ccc(F)cc1,-68.5%
14,COc1ccc(CCN(C)C(=O)C2CCN(Cc3ccccc3)CC2)cc1OC.O=C(O)C(=O)O,3.36%
15,O=C(CCS(=O)(=O)c1ccccc1)Nc1nc2c(s1)CCCC2,0.42%
16,COC(=O)c1ccc(OC(=O)C2CSC3(C)CCC(=O)N23)cc1 (stereo not drawn),-1.4%
17,Cc1ccc2[nH]c(O)c(N=NC(=O)C3CC3c3ccccc3)c2c1Br (stereo not drawn),-55.7%
18,CC1(C)C=Cc2cc3ccc(=O)oc3cc2O1,3.51%
19,CC(=O)NC(Cc1ccccc1C)C(=O)NC1CCN(c2ncccc2[N+](=O)[O-])CC1 (stereo not drawn),-1.73%
20,CCCn1c(CN2CCCCC2C)nc2c1c(=O)n(C)c(=O)n2C (stereo not drawn),3.04%
21,O=C(NCc1ccccc1)N1CCC(n2cnc3cc(F)ccc32)CC1,-64.3%
